Compounds without any hit were thinned out: in the full panel of roughly 83,000, 20% have a hit.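 Growth was measured after 48 h exposure to one concentration of compound in 96-well plates. Values under 10 count as active.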 The source made the active and inactive calls.
Columns and labels:
Experiment in all cases: NCI-60 one-dose screen, 48 h (100 = growth as untreated, 0 = no growth, -100 = all killed)
Settings in all cases: 10 µM
786-0 renal = tested on: 786-0 renal
MALME-3M melanoma = tested on: MALME-3M melanoma
SF-268 CNS = tested on: SF-268 CNS
SF-295 CNS = tested on: SF-295 CNS
UACC-257 melanoma = tested on: UACC-257 melanoma
UACC-62 melanoma = tested on: UACC-62 melanoma
SK-MEL-28 melanoma = tested on: SK-MEL-28 melanoma
SK-MEL-2 melanoma = tested on: SK-MEL-2 melanoma
EKVX NSCLC = tested on: EKVX NSCLC
SN12C renal = tested on: SN12C renal
UO-31 renal = tested on: UO-31 renal
TK-10 renal = tested on: TK-10 renal
ACHN renal = tested on: ACHN renal
CAKI-1 renal = tested on: CAKI-1 renal
A498 renal = tested on: A498 renal
OVCAR-8 ovarian = tested on: OVCAR-8 ovarian
OVCAR-5 ovarian = tested on: OVCAR-5 ovarian
IGROV1 ovarian = tested on: IGROV1 ovarian
OVCAR-3 ovarian = tested on: OVCAR-3 ovarian
HS 578T breast = tested on: HS 578T breast

Measured: growth

COc1ccc(C(=O)COc2ccc(NC(=O)Nc3ccccc3)cc2)cc1
inactive: 786-0 renal 94% | MALME-3M melanoma 85.3% | SF-268 CNS 91.6% | SF-295 CNS 90.5% | UACC-257 melanoma 93.8% | UACC-62 melanoma 80% | SK-MEL-28 melanoma 102% | SK-MEL-2 melanoma 80.8% | EKVX NSCLC 82.7% | SN12C renal 91.1% | UO-31 renal 80% | TK-10 renal 101% | ACHN renal 98% | CAKI-1 renal 72.7% | A498 renal 104% | OVCAR-8 ovarian 87.2% | OVCAR-5 ovarian 98.7% | IGROV1 ovarian 94.8% | OVCAR-3 ovarian 104% | HS 578T breast 97.3%

COc1ccc(C2c3sc4ccc(C)cc4c3Oc3nc[nH]c(=O)c32)cc1 (stereo not given)
inactive: 786-0 renal 103% | MALME-3M melanoma 84.8% | SF-268 CNS 89.7% | SF-295 CNS 107% | UACC-257 melanoma 88.2% | UACC-62 melanoma 59.2% | SK-MEL-28 melanoma 80.9% | SK-MEL-2 melanoma 68.8% | EKVX NSCLC 92.7% | SN12C renal 91.7% | UO-31 renal 64.5% | TK-10 renal 137% | ACHN renal 106% | CAKI-1 renal 60% | A498 renal 119% | OVCAR-8 ovarian 98.1% | OVCAR-5 ovarian 113% | IGROV1 ovarian 83.6% | OVCAR-3 ovarian 89% | HS 578T breast 78.5%

O=C(CC(=O)Nc1ccc(Oc2ncnc3scc(Nc4n[nH]c(=S)s4)c23)cc1)Nc1ccc(Br)cc1
inactive: 786-0 renal 109% | MALME-3M melanoma 105% | SF-268 CNS 98.7% | SF-295 CNS 112% | UACC-257 melanoma 104% | UACC-62 melanoma 82.2% | SK-MEL-28 melanoma 110% | SK-MEL-2 melanoma 98.8% | EKVX NSCLC 101% | SN12C renal 106% | UO-31 renal 85.1% | TK-10 renal 146% | ACHN renal 106% | CAKI-1 renal 88.8% | A498 renal 121% | OVCAR-8 ovarian 102% | OVCAR-5 ovarian 106% | IGROV1 ovarian 106% | OVCAR-3 ovarian 105% | HS 578T breast 96.7%

O=C(CSc1nc2ccccc2c(=O)n1-c1ccc(Cl)cc1)Nc1ccc(-c2nc3ccccc3[nH]2)cc1
active: 786-0 renal -76.9% | MALME-3M melanoma -78.1% | SF-268 CNS -33.3% | SF-295 CNS -7.28% | UACC-62 melanoma -12.1% | SK-MEL-28 melanoma -62% | SN12C renal -37.2% | UO-31 renal -39.1% | TK-10 renal -31.9% | ACHN renal 3.26% | CAKI-1 renal -67.9% | OVCAR-8 ovarian -17.8% | OVCAR-3 ovarian -35.5% | HS 578T breast -27.4%
inactive: UACC-257 melanoma 13.3% | SK-MEL-2 melanoma 82.1% | EKVX NSCLC 27.4% | A498 renal 109% | OVCAR-5 ovarian 67.8% | IGROV1 ovarian 53.2%

CC1(C)CC(=O)C2=C(C1)N(Cc1ccc(C(=O)O)cc1)C1=C(C(=O)CC(C)(C)C1)C2c1ccc(Cl)cc1
inactive: 786-0 renal 95.5% | MALME-3M melanoma 105% | SF-268 CNS 106% | SF-295 CNS 99.4% | UACC-257 melanoma 101% | UACC-62 melanoma 89.9% | SK-MEL-28 melanoma 119% | SK-MEL-2 melanoma 97.6% | EKVX NSCLC 97.5% | SN12C renal 103% | UO-31 renal 81.6% | TK-10 renal 92.2% | ACHN renal 116% | CAKI-1 renal 90.5% | A498 renal 95.8% | OVCAR-8 ovarian 105% | OVCAR-5 ovarian 106% | IGROV1 ovarian 107% | OVCAR-3 ovarian 112% | HS 578T breast 105%

O=C(Nc1ccc(Oc2ncnc3scc(Nc4n[nH]c(=S)s4)c23)cc1)C1(C(=O)Nc2cccc(C(F)(F)F)c2)CC1
inactive: 786-0 renal 107% | MALME-3M melanoma 95.8% | SF-268 CNS 102% | SF-295 CNS 108% | UACC-257 melanoma 110% | UACC-62 melanoma 86.5% | SK-MEL-28 melanoma 108% | SK-MEL-2 melanoma 113% | EKVX NSCLC 97.1% | SN12C renal 108% | UO-31 renal 69.4% | TK-10 renal 143% | ACHN renal 95.6% | CAKI-1 renal 81.6% | A498 renal 122% | OVCAR-8 ovarian 103% | OVCAR-5 ovarian 87.9% | IGROV1 ovarian 70% | OVCAR-3 ovarian 104% | HS 578T breast 100%

COc1ccc(C2c3sc4ccc(C)cc4c3Oc3nc(N)nc(N)c32)cc1 (stereo not given)
inactive: 786-0 renal 102% | MALME-3M melanoma 85.3% | SF-268 CNS 88.6% | SF-295 CNS 102% | UACC-257 melanoma 94.9% | UACC-62 melanoma 63.4% | SK-MEL-28 melanoma 93.2% | SK-MEL-2 melanoma 96% | EKVX NSCLC 76.4% | SN12C renal 91.4% | UO-31 renal 60.5% | TK-10 renal 125% | ACHN renal 94.4% | CAKI-1 renal 63.3% | A498 renal 113% | OVCAR-8 ovarian 87% | OVCAR-5 ovarian 96.2% | IGROV1 ovarian 79.1% | OVCAR-3 ovarian 96.8% | HS 578T breast 78.8%

O=C(Nc1ccc(OCc2ccc(F)cc2)cc1)Nc1ccc(Cl)c(C(F)(F)F)c1
inactive: 786-0 renal 13.5% | SF-268 CNS 39% | SK-MEL-28 melanoma 31.4% | SN12C renal 21.9% | TK-10 renal 20.2% | ACHN renal 14.6% | OVCAR-8 ovarian 12.8% | OVCAR-5 ovarian 31.9% | IGROV1 ovarian 43.6% | OVCAR-3 ovarian 34.5% | HS 578T breast 24%
active: MALME-3M melanoma -10.2% | SF-295 CNS -30.4% | UACC-257 melanoma -1.33% | UACC-62 melanoma 6.53% | SK-MEL-2 melanoma -34.7% | EKVX NSCLC 8.3% | UO-31 renal 7.5% | CAKI-1 renal 2.77% | A498 renal -9.28%

COc1cc(C2CC(c3ccc(Oc4ccc(Cl)cc4)cc3)=NN2c2nc(-c3ccc(Cl)cc3)c(C#N)c(N3CCOCC3)n2)cc(OC)c1OC (stereo not given)
inactive: 786-0 renal 98.8% | MALME-3M melanoma 106% | SF-268 CNS 104% | SF-295 CNS 107% | UACC-257 melanoma 101% | UACC-62 melanoma 91.2% | SK-MEL-28 melanoma 97.8% | SK-MEL-2 melanoma 106% | EKVX NSCLC 94.5% | SN12C renal 91.4% | UO-31 renal 79.2% | TK-10 renal 96.1% | ACHN renal 96.5% | CAKI-1 renal 79% | A498 renal 114% | OVCAR-8 ovarian 104% | OVCAR-5 ovarian 101% | IGROV1 ovarian 106% | OVCAR-3 ovarian 117% | HS 578T breast 104%

O=C(Nc1ccc(OCC(=O)c2ccc(Cl)cc2)cc1)Nc1ccc(Cl)c(C(F)(F)F)c1
inactive: 786-0 renal 26% | MALME-3M melanoma 27.4% | SF-268 CNS 46.5% | SF-295 CNS 27.5% | UACC-257 melanoma 19.8% | UACC-62 melanoma 18.1% | SK-MEL-28 melanoma 32.7% | EKVX NSCLC 16.9% | SN12C renal 58% | UO-31 renal 13.9% | TK-10 renal 71.9% | ACHN renal 16.8% | CAKI-1 renal 41.1% | OVCAR-8 ovarian 30.1% | OVCAR-5 ovarian 61.2% | IGROV1 ovarian 39.9% | OVCAR-3 ovarian 34% | HS 578T breast 18%
active: SK-MEL-2 melanoma -35.4% | A498 renal 0.685%

Cn1cc(-c2nc(N)nnc2-c2c[nH]c3ccccc23)c2cc(Br)cnc21
inactive: 786-0 renal 28.4% | MALME-3M melanoma 36.7% | SF-268 CNS 20.3% | SF-295 CNS 15% | UACC-257 melanoma 46% | UACC-62 melanoma 21.1% | SK-MEL-28 melanoma 39.8% | SK-MEL-2 melanoma 24.7% | EKVX NSCLC 29.8% | SN12C renal 17.7% | UO-31 renal 11.8% | TK-10 renal 64.2% | ACHN renal 19.2% | CAKI-1 renal 11.9% | A498 renal 96.3% | OVCAR-5 ovarian 21.8% | IGROV1 ovarian 23.2% | HS 578T breast 40.7%
active: OVCAR-8 ovarian 5.76% | OVCAR-3 ovarian 9.25%

O=C1NC2C=CC=CC2/C1=C1/SC(=S)N(C2CC(=O)N(c3ccc(Br)cc3)C2=O)C1=O (stereo not given)
inactive: 786-0 renal 97.5% | MALME-3M melanoma 97.6% | SF-268 CNS 95.7% | SF-295 CNS 109% | UACC-257 melanoma 95.9% | UACC-62 melanoma 87.6% | SK-MEL-28 melanoma 101% | SK-MEL-2 melanoma 107% | EKVX NSCLC 92.6% | SN12C renal 96% | UO-31 renal 68.3% | TK-10 renal 124% | ACHN renal 94.1% | CAKI-1 renal 77.1% | A498 renal 129% | OVCAR-8 ovarian 97.6% | OVCAR-5 ovarian 104% | IGROV1 ovarian 100% | OVCAR-3 ovarian 92.2% | HS 578T breast 98.9%

COc1cccc(C(=O)CSc2nc(-c3ccc(OCc4ccccc4)c(OC)c3)c(C#N)c(=O)[nH]2)c1
inactive: 786-0 renal 85.7% | MALME-3M melanoma 98.3% | SF-268 CNS 97.4% | SF-295 CNS 95.2% | UACC-257 melanoma 94% | UACC-62 melanoma 90.9% | SK-MEL-28 melanoma 96.5% | SK-MEL-2 melanoma 91.7% | EKVX NSCLC 97.1% | SN12C renal 85.6% | UO-31 renal 82.8% | TK-10 renal 94.7% | ACHN renal 99.9% | CAKI-1 renal 90.8% | A498 renal 95.4% | OVCAR-8 ovarian 105% | OVCAR-5 ovarian 100% | IGROV1 ovarian 106% | OVCAR-3 ovarian 106% | HS 578T breast 90.8%
